DAX1 inh-1 – inhibits human nuclear receptor DAX1; HEK293 Gal4-DAX1 luciferase reporter, luminescence; inhibition, % at 6.75 µM; actives 0.99% (n = 340,000); AID 504766;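 active means inhibition above the mean over all tested compounds plus 3 SD, cut at about 4.2% in these data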;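 further: 0% = DAX1-transfected cells with DMSO and 100% = empty-vector control cells with DMSO; inhibition shows as a rise in luminescence from relieved DAX1 repression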
Target sequence (P51843 207-470 limits assumed): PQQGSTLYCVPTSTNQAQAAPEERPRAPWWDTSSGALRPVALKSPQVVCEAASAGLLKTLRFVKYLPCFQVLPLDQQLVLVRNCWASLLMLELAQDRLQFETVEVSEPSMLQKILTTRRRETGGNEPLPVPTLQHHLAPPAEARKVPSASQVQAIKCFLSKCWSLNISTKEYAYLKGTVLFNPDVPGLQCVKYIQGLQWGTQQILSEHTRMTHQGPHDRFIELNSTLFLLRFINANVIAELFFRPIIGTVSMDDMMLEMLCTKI
ssDAF12 agonist – activators of S. stercoralis DAF-12 nuclear receptor | HEK293 ssDAF-12/GRIP1 lit1-tk-luc reporter, luminescence; % of 3 µM dafachronic acid response | activation, % at 6.8 µM | actives 1% (n = 370,000);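 active means activation above the mean over all tested compounds plus 3 SD, cut at about 0.9% in these data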;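 further: 0% = DMSO-only wells and 100% = 3 µM delta7-dafachronic acid wells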
DAX1 inh-2 – DAX1 (NR0B1) inhibition, primary screen. HEK293T StAR-luciferase reporter, SF-1/DAX-1 repression relief. inhibition, % at 6.8 µM. actives 1.1% (n = 370,000);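 active means inhibition above the mean over all tested compounds plus 3 SD, cut at about 3.6% in these data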;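 further: 0% = DAX-1 cells with DMSO and 100% = cells lacking DAX-1 with DMSO; higher inhibition means more luminescence from relief of DAX-1 repression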
hcDAF12 agonist – activators of H. contortus DAF-12 nuclear receptor; actives 1.4% (n = 370,000); activation, % at 6.8 µM; HEK293 hcDAF-12 lit1-tk-luc reporter, luminescence; 0% DMSO, 100% Δ7-dafachronic acid;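 active means activation above the mean of all tested compounds plus 3 SD, cut at about 5.5% in these data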;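 further: 100% = response to 3 µM Δ7-dafachronic acid high control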
hgDAF12 agonist – agonists of H. glycines DAF-12 nuclear receptor. HEK293 GAL4-hgDAF12 UAS-luciferase reporter, agonist luminescence; normalized to butyrate control. AID 687014. actives 1.8% (n = 370,000). activation, % at 6.8 µM;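 active means activation above a cutoff set at the mean of all screened compounds plus 3 SD, cut at about 10% in these data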;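 further: 0% = DMSO wells and 100% = sodium butyrate wells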
The depositor's hits bear a star; x = no result given; ! = not confirmed by another sample. An excerpt weighted towards active compounds, which were near 4.1% of everything screened.

SMILES	DAX1 inh-1	ssDAF12 agonist	DAX1 inh-2	hcDAF12 agonist	hgDAF12 agonist
O=C(C/C=N/OCc1c(Cl)cccc1Cl)c1ccccc1	0	0.9*	1	4	6
CCCn1cnnc1CNC(=O)[C@@H](Cc1ccccc1)NC(=O)[C@H]1O[C@@H](n2ccc(=O)[nH]c2=O)[C@H](O)[C@@H]1O	x	-1	2	0	0
Cc1cc(-c2cc(NC(=O)Cc3c[nH]c4ccccc34)ccc2N(C)c2cccnc2)ccc1F	x	0	0	-1	-1
Cc1nc(-c2ccccc2)nc(Cl)c1Cl	1	-1	0	-2	-3
CC(C)C[C@@H](CCCc1ccccc1)CCC(=O)N(c1ccccc1)c1ccccc1	x	-2	-1	-2	-3
COc1ccccc1C(=O)Nc1nnc(S(=O)(=O)N2CCC(C)CC2)s1	5.0*	-1	0	1	3
OCCCNc1ncnc2c1ncn2[C@H]1CN(Cc2ccc3c(c2)OCO3)C[C@@H](CO)O1	x	-1	0	6.3*	-1
COc1ccc(-c2cc3c(=O)n(CC(=O)NC4CCN(Cc5ccccc5)CC4)ncn3n2)cc1	2	-1	0	-1	3
COc1ccccc1OCc1nc2ccccc2[nH]1	7.3*	0	3	3	8
O=C(COc1ccccc1Cl)Nc1cccnc1	4	-1	3	2	12*
Cc1ccc(S(=O)(=O)Nc2c(C(=O)O)[nH]c3ccccc23)cc1C	0	0	0	5.8*	2
Cc1nc(NC(=S)NC(=O)c2cccs2)ccc1Br	1	1.3*	0	5	5
CCCC[C@H](CCCc1ccc(F)cc1)CCC(=O)N(c1ccccc1)c1ccccc1	x	-1	1	0	-2
Cc1ccccc1N=C1Nc2ccccc2CS1	1	0	0	2	11*
COC(=O)N1C[C@H](OC(=O)c2ccc(-c3ccccc3)cc2)[C@H]2C[C@@H]1c1ccccc1O2	x	-1	0	1	2
CC(=O)c1c(C)[nH]c(C(=O)NCCc2ccccc2)c1C	3	0	3	3	9
Cc1ccc(Nc2c(-c3ccc(C)o3)nc3cnccn23)cc1	2	-1	2	2	12*
c1ccc2c(c1)NC1(CCCCC1)n1c-2nc2ccccc21	1	-1	2	4	11*
COC(=O)c1ccc(NC(=O)Nc2cccc(F)c2)cc1	1	0	0	-1	11*
COc1cc(/C=C2/SC(=S)NC2=O)ccc1OS(=O)(=O)c1ccc(C)cc1	-1	x	x	x	x
COc1ccc2c(c(-c3ccccc3)cn2C)c1-c1ccccc1	x	-1	0	1	1
Cc1ccc(NC(=O)c2cccc3c2-c2ccccc2C3=O)c(C)c1	x	-1	0	1	3
Cc1nc2ccc(S(=O)(=O)NCC(=O)NCc3ccccc3Cl)cc2s1	x	-1	0	-1	2
CCCCS/C(N)=N/N=C/c1ccccc1O	1	0	2	3	8
Fc1ccc(-c2nnc(Cc3ccc(Cl)cc3)o2)cc1	2	-1	1	-1	12*
SMILES	DAX1 inh-1	ssDAF12 agonist	DAX1 inh-2	hcDAF12 agonist	hgDAF12 agonist
C(=N\N1CCN(c2ccccn2)CC1)/c1ccco1	-1	-1	0	-2	2
C[C@H]1[C@H](c2ccccc2)Oc2cccc(NCCc3ccccc3)c2S(=O)(=O)N1Cc1ccc(F)cc1	x	-1	1	0	3
COc1ccc2nc(NNC(=O)C3COc4ccccc4O3)sc2c1 (stereo unspecified)	0	1.3*	0	6.2*	6
NC(=O)C1CCN(C(=S)c2ccc(-c3ccc(Br)cc3)o2)CC1	x	0	2	0	12*
C=CCn1c(C)cc(C(=O)COC(=O)c2ccc(N)c([N+](=O)[O-])c2)c1C	3	0	2	5	12*
O=C(c1ccco1)N1CCN(C(=O)c2cc(Cl)nc3ccccc23)CC1	0	1.2*	0	2	1
O=C(N1CCC(Cc2ccccc2)CC1)n1ncc(C(O)(c2ccccc2)c2ccccc2)n1	x	-2	x	-4	-10

Source: PubChem BioAssay
